A short description of experiment [1]: small molecules captured by biotinylated probe aFSTL3 – biochemical, small-molecule microarray, fluorescence 635/667, stem cell growth factor project, primary screen (AID 1064).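 Note: measures binding of the biotinylated anti-FSTL3 antibody to printed compounds.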 Conditions: higher = more signal.
The nature of experiment [2]: binders from COS7 lysate, DM2A8 probe, primary screen, torsin A project, cell lysate, small-molecule microarray, fluorescence 635/667 (AID 1065). Conditions: higher = more signal, COS7 lysate expressing mutant human TOR1A.
The nature of experiment [3]: small molecules captured by biotinylated probe aFGF2 – biochemical, small-molecule microarray, fluorescence 635/667, stem cell growth factor project, primary screen (AID 1067).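 Note: measures binding of biotinylated aFGF2 protein to printed compounds on slides; z-score merges feature fluorescence and signal-to-noise across triplicate slides.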 Conditions: higher = more signal.
A short description of experiment [4]: small molecules captured by biotinylated probe aFGF10 – biochemical, small-molecule microarray, fluorescence 635/667, stem cell growth factor project, primary screen (AID 1071).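 Note: score merges 667 nm spot intensity and signal to noise from triplicate slides.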 Particulars: higher = more signal.
In experiment [5] the target is Neurogenic locus notch homolog protein 2 (Homo sapiens) (UniProt Q04721). Description: small molecules binding Notch2 protein – biochemical, small-molecule microarray, 635 nm fluorescence, stem cell growth factors, primary screen (AID 1073). Conditions: higher = more signal.
In experiment [6] the target is Pro-neuregulin-1, membrane-bound isoform (Homo sapiens) (UniProt Q02297). The experiment in a line: small molecules binding neuregulin-1 protein – biochemical, small-molecule microarray, fluorescence 635/667, psychiatric disease protein project, primary screen (AID 1075).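 Note: score combines 667 nm spot fluorescence with signal to noise.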 Particulars: NRG1 binding, 635 nm fluorescence, higher = more signal.
Experiment [7] concerns Neuregulin-1 EGF-like domain. Description: small molecules binding NRG1 EGF domain – biochemical, small-molecule microarray, 635 nm fluorescence, primary screen (AID 1081).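 Note: binding of the protein to compounds printed on small-molecule microarray slides.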 Conditions: higher = more signal.
A short description of experiment [8]: FRG1 expression reporter modulators in myotubes – cell-based, C2C12 myotubes, firefly/Renilla luciferase, luminescence, FRG1 inhibition for FSHD, primary screen (AID 1084). Particulars: FRG1 promoter luciferase, higher = more signal, called active from +8 up or from −8 down.
A short description of experiment [9]: small molecules captured by biotinylated probe aFST – biochemical, small-molecule microarray, fluorescence 635/667, stem cell growth factor project, primary screen (AID 1086).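 Note: score merges 667 nm fluorescence with signal-to-noise of each printed compound spot.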 Conditions: higher = more signal.
The nature of experiment [10]: binders of probe aHhip on microarray, primary screen, stem cell growth factor project, biochemical, small-molecule microarray, fluorescence 635/667 (AID 1087).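 Note: score merges spot fluorescence at 667nm with spot signal to noise ratio.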 Conditions: higher = more signal.
Experiment [11] relates to PRMT1 (protein arginine N-methyltransferase 1). Description: small molecules binding arginine methyltransferase PRMT1 – biochemical, small-molecule microarray, 635 nm fluorescence, primary screen (AID 1088).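 Note: binding of Prmt1 protein to compounds spotted on small-molecule microarray slides.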 Particulars: higher = more signal.
Experiment [12] is described as follows: growth effects on S. cerevisiae YJM789 – YJM789 clinical isolate, OD600, 24 h, basal, primary screen (AID 1089).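 Note: growth of clinical yeast isolate S. cerevisiae YJM 789 seeded 1000 cells per well; test concentration not given here.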 Particulars: higher = more signal, called active from +8 up or from −8 down.
A short description of experiment [13]: S. pombe growth modifiers, basal conditions – strain 972, OD600, 24 h, no modulator, primary screen (AID 1090).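 Note: basal condition with compound alone and no growth modifier present; test concentration not given here.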 Particulars: S. pombe 972 growth, higher = more signal, called active from +8 up or from −8 down.
A short description of experiment [14]: budding yeast growth modifiers under rapamycin – strain BY4716, OD600, 96 h, primary screen (AID 1091). Note: test concentration not given here. Particulars: S. cerevisiae BY4716 + rapamycin, higher = more signal, called active from +8 up or from −8 down.
Experiment [15] addresses Torsin-1A-interacting protein 2 (Homo sapiens) (UniProt Q8NFQ8). Description: small molecules binding lysate-expressed LULL1 – cell lysate, human LULL1 lysate, 635/667 nm fluorescence, primary screen (AID 1092).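 Note: probe is lysate of COS7 cells overexpressing human LULL1; score merges per-feature 667 nm fluorescence with signal-to-noise.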 Particulars: small-molecule microarray, hLULL1 lysate binding, 635 nm fluorescence; higher = more signal.
Experiment [16] can be described thus: optical density change of DRC41 E. coli – strain DRC41, OD650, 24 h, E. coli filamentation project, primary screen (AID 1093).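 Note: MC1000 strain lacking acrAB efflux and sulA so SOS filamentation is blocked; test concentration not given here.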 Particulars: E. coli DRC41 growth, higher = more signal, called active from +8 up or from −8 down.
Experiment [17] in a line: probe aLefty2 binding to arrayed compounds – biochemical, biotinylated probe, 635/667 nm fluorescence, primary screen (AID 1094).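 Note: score merges spot fluorescence near 667 nm with spot signal-to-noise ratio.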 Conditions: small-molecule microarray, higher = more signal.
Experiment [18] has as its system Noggin (protein binding on small-molecule microarray). The experiment in a line: small molecules binding Noggin protein – biochemical, 635/667 nm fluorescence, primary screen (AID 1095).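 Note: score merges 667 nm feature fluorescence with signal to noise over triplicate slides.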 Conditions: 635 nm fluorescence, higher = more signal.
Experiment [19] deals with Neurogenic locus notch homolog protein 3 (Homo sapiens) (UniProt Q9UM47). The experiment in a line: small molecules binding NOTCH3 protein – biochemical, 635/667 nm fluorescence, primary screen (AID 1096). Conditions: small-molecule microarray, 635 nm fluorescence, higher = more signal.
Experiment [20] can be described thus: probe aEGFR binding to arrayed compounds – biochemical, biotinylated probe, 635/667 nm fluorescence, primary screen (AID 1097).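 Note: probe is a biotinylated anti-EGFR antibody binding compounds printed on slides; score combines fluorescence near 667 nm and signal to noise of each spot.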 Particulars: small-molecule microarray, higher = more signal.

Activity calls are given as the source filed them.

Pro-neuregulin-1, membrane-bound isoform (Homo sapiens), sequence (Q02297 whole entry, looked up, the tested form may be a part, canonical isoform): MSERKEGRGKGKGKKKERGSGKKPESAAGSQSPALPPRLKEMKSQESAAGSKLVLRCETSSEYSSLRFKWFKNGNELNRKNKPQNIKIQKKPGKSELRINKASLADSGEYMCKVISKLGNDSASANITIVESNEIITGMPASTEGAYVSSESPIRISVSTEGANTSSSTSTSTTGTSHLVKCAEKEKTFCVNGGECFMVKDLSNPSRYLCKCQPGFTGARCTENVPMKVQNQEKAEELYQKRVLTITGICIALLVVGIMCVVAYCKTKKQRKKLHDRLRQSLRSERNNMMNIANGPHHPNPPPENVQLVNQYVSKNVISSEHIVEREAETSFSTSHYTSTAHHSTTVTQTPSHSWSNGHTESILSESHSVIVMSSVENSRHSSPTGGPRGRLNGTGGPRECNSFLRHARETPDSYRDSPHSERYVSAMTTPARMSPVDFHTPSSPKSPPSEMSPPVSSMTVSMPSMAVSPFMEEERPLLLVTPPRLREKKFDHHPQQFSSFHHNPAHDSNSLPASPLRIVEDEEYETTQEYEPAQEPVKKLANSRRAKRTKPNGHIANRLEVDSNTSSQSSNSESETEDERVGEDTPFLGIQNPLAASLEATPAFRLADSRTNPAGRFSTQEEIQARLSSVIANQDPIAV
Neurogenic locus notch homolog protein 2 (Homo sapiens), sequence (Q04721 whole entry, looked up, canonical isoform): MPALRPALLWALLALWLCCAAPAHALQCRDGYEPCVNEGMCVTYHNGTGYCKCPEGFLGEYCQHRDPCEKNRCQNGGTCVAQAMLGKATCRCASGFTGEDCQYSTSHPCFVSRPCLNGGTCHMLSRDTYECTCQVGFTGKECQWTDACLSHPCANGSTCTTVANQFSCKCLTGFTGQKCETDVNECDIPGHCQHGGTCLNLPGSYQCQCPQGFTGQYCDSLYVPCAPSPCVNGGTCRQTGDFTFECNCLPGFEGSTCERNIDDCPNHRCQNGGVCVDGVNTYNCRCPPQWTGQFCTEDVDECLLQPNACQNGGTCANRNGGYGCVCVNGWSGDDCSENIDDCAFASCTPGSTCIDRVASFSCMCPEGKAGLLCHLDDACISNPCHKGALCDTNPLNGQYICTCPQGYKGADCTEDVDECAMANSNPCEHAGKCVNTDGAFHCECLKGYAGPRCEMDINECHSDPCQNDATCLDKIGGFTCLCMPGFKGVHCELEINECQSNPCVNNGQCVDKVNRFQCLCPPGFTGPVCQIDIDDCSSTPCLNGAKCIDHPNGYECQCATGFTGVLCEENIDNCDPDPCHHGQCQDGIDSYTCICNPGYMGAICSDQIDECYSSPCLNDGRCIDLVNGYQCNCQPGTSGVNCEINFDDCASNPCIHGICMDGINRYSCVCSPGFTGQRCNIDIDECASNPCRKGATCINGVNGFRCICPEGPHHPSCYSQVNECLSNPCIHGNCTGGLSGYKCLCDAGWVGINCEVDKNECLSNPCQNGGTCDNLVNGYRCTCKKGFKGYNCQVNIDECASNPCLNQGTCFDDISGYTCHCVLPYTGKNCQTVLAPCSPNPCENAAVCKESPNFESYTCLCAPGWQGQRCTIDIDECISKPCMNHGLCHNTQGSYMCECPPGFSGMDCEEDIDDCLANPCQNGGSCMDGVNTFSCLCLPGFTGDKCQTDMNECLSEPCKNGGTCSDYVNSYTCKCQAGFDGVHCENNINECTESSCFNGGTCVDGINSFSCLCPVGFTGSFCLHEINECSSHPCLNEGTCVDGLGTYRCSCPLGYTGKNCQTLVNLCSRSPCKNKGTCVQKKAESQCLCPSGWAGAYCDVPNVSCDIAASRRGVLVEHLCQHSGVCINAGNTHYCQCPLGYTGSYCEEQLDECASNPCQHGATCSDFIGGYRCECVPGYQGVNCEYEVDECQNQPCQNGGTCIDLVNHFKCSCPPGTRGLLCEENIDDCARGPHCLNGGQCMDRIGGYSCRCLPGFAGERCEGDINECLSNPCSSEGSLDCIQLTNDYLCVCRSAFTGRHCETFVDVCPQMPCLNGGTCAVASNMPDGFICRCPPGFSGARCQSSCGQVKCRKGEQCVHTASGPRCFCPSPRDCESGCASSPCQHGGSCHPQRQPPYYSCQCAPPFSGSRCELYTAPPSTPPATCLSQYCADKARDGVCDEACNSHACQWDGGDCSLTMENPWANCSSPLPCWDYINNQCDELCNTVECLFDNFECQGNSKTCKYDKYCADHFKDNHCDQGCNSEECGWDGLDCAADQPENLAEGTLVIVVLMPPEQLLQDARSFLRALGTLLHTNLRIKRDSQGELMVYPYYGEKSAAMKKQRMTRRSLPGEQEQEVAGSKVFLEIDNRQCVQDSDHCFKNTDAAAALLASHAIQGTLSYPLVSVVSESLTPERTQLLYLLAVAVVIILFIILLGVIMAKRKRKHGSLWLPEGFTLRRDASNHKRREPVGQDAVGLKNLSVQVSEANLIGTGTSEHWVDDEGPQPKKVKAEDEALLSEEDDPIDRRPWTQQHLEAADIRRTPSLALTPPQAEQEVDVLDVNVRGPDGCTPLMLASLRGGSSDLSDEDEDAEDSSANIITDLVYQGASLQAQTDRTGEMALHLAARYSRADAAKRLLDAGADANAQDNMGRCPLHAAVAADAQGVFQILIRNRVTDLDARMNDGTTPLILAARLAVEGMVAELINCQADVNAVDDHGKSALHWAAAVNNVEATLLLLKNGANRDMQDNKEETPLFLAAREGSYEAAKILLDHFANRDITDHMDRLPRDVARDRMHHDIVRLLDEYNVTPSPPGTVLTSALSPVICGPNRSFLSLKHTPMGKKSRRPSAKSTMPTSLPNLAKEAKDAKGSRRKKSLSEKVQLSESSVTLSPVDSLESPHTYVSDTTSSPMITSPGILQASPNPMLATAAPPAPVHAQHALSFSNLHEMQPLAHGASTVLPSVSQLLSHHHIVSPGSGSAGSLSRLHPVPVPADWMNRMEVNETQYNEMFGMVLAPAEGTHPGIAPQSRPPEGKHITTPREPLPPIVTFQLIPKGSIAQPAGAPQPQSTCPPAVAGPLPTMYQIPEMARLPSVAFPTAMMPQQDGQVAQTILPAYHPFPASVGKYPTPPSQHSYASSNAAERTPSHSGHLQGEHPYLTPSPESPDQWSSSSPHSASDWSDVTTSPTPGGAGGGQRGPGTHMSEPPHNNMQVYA
Torsin-1A-interacting protein 2 (Homo sapiens), sequence (Q8NFQ8 whole entry, looked up): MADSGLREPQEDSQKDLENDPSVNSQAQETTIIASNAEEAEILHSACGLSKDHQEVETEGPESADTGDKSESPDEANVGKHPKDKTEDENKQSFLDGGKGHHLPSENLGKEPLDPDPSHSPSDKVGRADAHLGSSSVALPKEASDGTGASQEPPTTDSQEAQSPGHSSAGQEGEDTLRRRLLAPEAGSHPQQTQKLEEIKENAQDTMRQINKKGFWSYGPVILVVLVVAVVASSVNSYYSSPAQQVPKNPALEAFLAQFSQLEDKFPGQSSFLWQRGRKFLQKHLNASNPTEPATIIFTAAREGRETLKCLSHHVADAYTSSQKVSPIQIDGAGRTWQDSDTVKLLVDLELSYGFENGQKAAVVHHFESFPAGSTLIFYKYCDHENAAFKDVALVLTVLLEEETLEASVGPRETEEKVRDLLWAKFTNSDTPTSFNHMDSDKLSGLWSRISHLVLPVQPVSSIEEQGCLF

On to `CN(C)CCCCNC(=O)[C@H]1C[C@H]2C(=O)N[C@@H](Cc3ccccc3)C(=O)N2[C@H]1c1ccc(O)cc1`, for which the composite z-score is -0.289 in experiment [1]; 0.703 in experiment [2]; -0.0805 in [3]; 0.934 in experiment [4]; 1.37 in experiment [5]; 1.65 in experiment [6]. Besides, the composite z-score in experiment [7] is 1.22; in experiment [9] it was 0.748; in [10] it was 0.107; in experiment [11], 1.54; in experiment [15] it was 0.248; in experiment [17] it was 0.0274. Besides, the values for the composite z-score in experiment [18], in [19] and in experiment [20] were 1.66, 1.11 and 0.116, respectively. Also, the z-score in [8] is 1.85 (inactive); in [12] it was -0.368 (inactive); in experiment [13], 0.523 (inactive); in experiment [14], -1.4 (inactive); in experiment [16], 1.12 (inactive).

As for `C=CC[C@@H](OC(=O)Nc1ccc(OC)cc1)c1ccc(O)c2ccccc12`, the composite z-score was -0.316 in experiment [1]; 0.129 in experiment [2]; -0.0364 in experiment [3]; 0.224 in experiment [4]; 0.746 in [5]; 0.263 in experiment [6]. Moreover, the composite z-score was 1.08 in [7]; 0.56 in experiment [9]; -0.0296 in experiment [10]; 1.28 in experiment [11]; 2.28 in [15]; -0.142 in experiment [17]. Further, the results for the composite z-score in [18], in [19] and in experiment [20] were 1.46, 1.05 and 0.0225, respectively. The z-score is 6.38 (inactive) in experiment [8]; -23.6 (active) in experiment [12]; -19.6 (active) in [13]; -1.31 (inactive) in experiment [14]; 1.05 (inactive) in [16].

In the case of `Cc1ccccc1C(O)C1C=CC2C(=O)N(C)C(=O)C2N1N1CCCCC1` (stereo not given), the composite z-score in experiment [1] was found to be 0.363; in [2] it was 0.831; in [3] it was 0.108; in experiment [4], 1.13; in experiment [5] it was 1.54; in experiment [6] it was 1.42. The composite z-score was 1.38 in experiment [7]; 0.927 in experiment [9]; -0.0296 in experiment [10]; 1.11 in experiment [11]; 3.18 in experiment [15]; 0.331 in experiment [17]. Besides, the composite z-score in experiment [18] was 0.21; in [19] it was 1.13; in experiment [20], -0.0044. The z-score in experiment [8] is 0.703 (inactive); in experiment [12], 0.299 (inactive); in experiment [13] it was 0.619 (inactive); in experiment [14] it was -0.417 (inactive); in experiment [16], -1.24 (inactive).

Take `[N-]=[N+]=NCc1ccccc1C[C@]1(C(=O)O)N=C(c2ccc(OCCCO)cc2)O[C@H]1c1ccccc1CN=[N+]=[N-]`: the composite z-score in experiment [1] is -0.0279; in experiment [2], 0.169; in [3] it was -0.0474; in experiment [4] it was 0.396; in experiment [5], 0.591; in experiment [6] it was 1.53. In addition, the composite z-score in experiment [7] is 1.16; in experiment [9], 0.467; in experiment [10], -0.239; in [11], 0.893; in experiment [15] it was 3.25; in [17] it was 0.0987. For the same compound, the composite z-score in experiment [18] is -0.118; in experiment [19], 0.759; in [20], 0.0617. Further, the z-score in [8] was -1.66 (inactive); in [12], -1.17 (inactive); in [13] it was -3.09 (inactive); in experiment [14], -1.92 (inactive); in experiment [16], -0.292 (inactive).

As for `COc1ccc(C(O)C2C=CC3C(=O)N(c4ccccc4)C(=O)C3N2Nc2ccc([N+](=O)[O-])cc2)cc1OCc1ccccc1` (stereo not given), the composite z-score in [1] is 2; in [2], -0.14; in [3], 0.649; in [4] it was 1.06; in [5] it was 1.29; in experiment [6] it was 2.06. Also, the composite z-score came to 1.26 in experiment [7]; 2.36 in experiment [9]; 1.2 in experiment [10]; 0.923 in experiment [11]; 2.72 in experiment [15]; 1.25 in experiment [17]. In addition, the results for the composite z-score in [18], in experiment [19] and in experiment [20] were 0.322, 1.11 and 0.852, respectively. The z-score is 0.565 (inactive) in experiment [8]; -0.225 (inactive) in [12]; 1.57 (inactive) in experiment [13]; 0.989 (inactive) in experiment [14]; -1.29 (inactive) in experiment [16].

On to `COCCOC(=O)N1C(=O)[C@@]2(c3cc(C#CCC(C(=O)OC)C(=O)OC)ccc31)[C@H](C(=O)N1CCCCCCC1)[C@H]1C(=O)O[C@H](c3ccccc3)[C@H](c3ccccc3)N1[C@@H]2c1ccc(OCCO)cc1`, for which the composite z-score is 3.71 in experiment [1]; 1.81 in experiment [2]; 0.755 in experiment [3]; 0.833 in [4]; 1.32 in [5]; 2.11 in experiment [6]. Also, the composite z-score in experiment [7] turned out to be 1.36; in [9] it was 3.4; in [10] it was 2.72; in [11], 1.54; in experiment [15] it was 4.11; in experiment [17] it was 1.66. Besides, the composite z-score amounted to 2.02 in experiment [18], 1.05 in experiment [19] and 1.26 in [20]. In addition, the z-score in experiment [8] was 0.109 (inactive); in [12], 1.47 (inactive); in experiment [13] it was 0.168 (inactive); in experiment [14], 2.66 (inactive); in experiment [16], 0.275 (inactive).

The values above are taken from PubChem BioAssay.
